Screening data (PubChem BioAssay)
Hits are enriched below; roughly 9.8% of the tested compounds scored in any of these assays.
CBFb-RUNX1 inh: blocks binding between human CBF-beta and RUNX1; 230,000 tested, under 10 active; AID 1477; Q01196+Q13951; AlphaScreen CBFb-His/RUNX1-biotin binding, biochemical; Potency, µM (top dose mostly 59.8 µM), without a hit: top-dose activity, negative = inhibition, usual class: inhibitors; further: % of control where 0% means no effect
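Inhibition was taken as any reduction in AlphaScreen signal from the CBF-beta–RUNX1 pair (His and biotin tags, 30 nM each), measured after compound (15 min) and bead (90 min) incubations at room temperature.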
JMJD2E inh: inhibitors of human JMJD2E histone demethylase; B2RXH2; AID 2147; Potency, µM (titrated, usually from 57.1 µM), without a hit: at the top dose activity change, negative = inhibition, most hits filed as inhibitors; 230,000 compounds, 1.6% hits; JMJD2E catalytic domain, FDH-coupled NADH fluorescence (FDH is formaldehyde dehydrogenase);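 further: potency means the concentration at half of the fitted maximal effect; 0% = wells with enzyme and -100% = buffer wells without enzyme; nearly all actives have a fitted effect of over 50% in size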
Target sequence (B2RXH2 1-337 limits assumed): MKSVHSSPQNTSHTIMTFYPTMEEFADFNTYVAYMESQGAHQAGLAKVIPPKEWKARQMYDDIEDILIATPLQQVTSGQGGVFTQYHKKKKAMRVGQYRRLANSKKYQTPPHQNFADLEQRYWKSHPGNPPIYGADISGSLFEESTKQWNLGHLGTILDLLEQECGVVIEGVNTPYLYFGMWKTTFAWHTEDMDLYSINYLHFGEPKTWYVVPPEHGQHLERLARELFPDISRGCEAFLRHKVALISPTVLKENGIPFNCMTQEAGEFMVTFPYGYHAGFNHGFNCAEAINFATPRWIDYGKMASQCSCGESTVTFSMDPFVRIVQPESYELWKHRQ
ALDH1A1 inh: blocks purified human ALDH1A1 activity. P00352. Purified ALDH1A1, NADH fluorescence, propionaldehyde substrate. Potency, µM (highest dose often 75.3 µM), without a hit: at the top dose activity, negative = inhibition, hits mostly inhibitors. 220,000 compounds, 7.3% hits. AID 1030; active means well fitted inhibition curve with a large enough effect, not every such curve was filed as active; inconclusive means small, poorly fitted or top-dose-only effect, or another doubt; inactive means no such curve, though single readings can be large or run the other way;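 further: potency means the concentration at half of the fitted maximal effect; plate controls were no enzyme wells and a reference inhibitor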
HPGD block: blocks human HPGD enzyme activity; P15428; purified HPGD, NADH fluorescence kinetic, PGE2 substrate; Potency, µM, without a hit: at the highest dose activity change, negative = inhibition, hits mostly inhibitors; 150,000 compounds, 4.3% hits; active means well fitted inhibition curve with a large enough effect, not every such curve was filed as active; inconclusive means small, poorly fitted or top-dose-only effect, or another doubt; inactive means no such curve, though single readings can be large or run the other way; further: potency means the concentration at half of the fitted maximal effect; on the % scale 0 is the no-effect control and ±100 the full control effect
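20 nM HPGD preincubated 15 min at room temperature with compound in 50 mM Tris-HCl pH 8, 0.01% Tween 20. Started with 1 mM NAD+ and 30 uM prostaglandin E2; NADH fluorescence (360/450 nm) read 5 times over 30-s intervals, last minus first.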
HTT ATP protect: cytoprotection in Huntington HTT-Q103 PC12 cell model; Potency, µM (titrated, usually from 56.4 µM), inactives show cytoprotection (ATP increase), hits mostly activators; PC12 HTT-Q103 induced, cytoprotection, ATP luminescence, 40 h; 230,000 compounds, 0.14% hits; AID 1471; further: potency means the concentration at half of the fitted maximal effect; % of control where 0% means no effect; nearly all actives have a fitted effect of over 45% in size
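ATP quantification (ATPlite) reports survival of PC12 cells in which tebufenozide, 100 nM final, switches on Htt exon 1 with 103 glutamines linked to GFP; compounds are titrated.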
HTT aggregate: reduces HttQ103-GFP aggregates in PC12 cells. PC12 HttQ103-GFP aggregates, Acumen cytometry, 40 h. Potency, µM (top dose mostly 46.1 µM), for inactives: at the highest dose activity change, negative = inhibition, most hits filed as inhibitors. 220,000 compounds, 1.1% hits. AID 1688; further: potency means the concentration at half of the fitted maximal effect; on the % scale 0 is the no-effect control and ±100 the full control effect; nearly all actives have a fitted effect of over 60% in size
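Multiplexed with ATP-based cell death, this channel scores GFP aggregates in PC12 cells expressing inducible HTTex1-Q103-GFP. Induction used 100 nM tebufenozide; compounds were tested in concentration series.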
Numbers without * were called inactive; u = inconclusive; x = no result given; [ ] = remark or other dose. Unless noted, the call rests on the fitted dose curve; in most records, active means well fitted curve in the direction sought with a large enough effect; inconclusive means small, poorly fitted or top-dose-only effect, or another doubt; inactive means no such curve, though single readings can be large; an effect the other way counts as inactive or inconclusive.

SMILES | CBFb-RUNX1 inh | JMJD2E inh | ALDH1A1 inh | HPGD block | HTT ATP protect | HTT aggregate
O=c1[nH]c2ccccc2c2nc3ccccn3c12 | 2% | u | -4% | -21% | -95%[0.074 µM] | 14%
Cc1ccc(SCC(=O)Nc2ccc(C(=O)Nc3ccc(O)cc3)cc2)cc1 | 2% | 0% | -4% | x | -4%[10 µM] | 16%[9.22 µM]
COc1ccccc1N1C(=O)N(C(C)=O)C2C1Nc1ccccc1N2C (stereo unspecified) | u | u | 1.8µM* | -10% | -52% | u
CN(C)c1ccc(/C=C2/C(=O)N(c3ccc([N+](=O)[O-])cc3)N=C2N2CCOCC2)cc1 | -9% | -5% | 1.3µM* | -10% | 18% | 14%
O=C(Nc1ccc(Oc2cccc(C(F)(F)F)c2)nc1)c1ccco1 | 21% | u | 40µM* | x | 5%[10 µM] | -15%[9.22 µM]
CC(=O)c1ccc(NC(=S)NNC(=O)NC2CCCCC2)cc1 | -15% | -9% | 1µM* | x | -17% | 29%
Clc1ccc(-c2csc(-c3cccnc3)n2)s1 | 18% | u | x | x | 6%[10 µM] | -34%[9.22 µM]
COC(=O)c1sccc1NC(=O)CSCCc1ccccn1 | 1% | -9% | 10% | x | -34% | 6%
COc1ccc(Cc2nc(-c3cccs3)no2)cc1 | 23% | -3% | -1% | x | 1% | 5%
CCN1CCN(CC(=O)N2CCCC(C(=O)c3ccc(Oc4ccccc4)cc3)C2)CC1 (stereo unspecified) | u | -5% | u | x | -9%[10 µM] | 13%[9.22 µM]
O=C(NCc1ccccc1F)C1CCN(C(=O)c2sccc2-n2cccc2)CC1 | -4% | 9% | 2.5µM* | x | -24% | -2%
COc1ccc(CNC(=O)Cn2cc3c(n2)CCCCC3)cc1 | 10% | 6% | 1.1µM* | 1% | 11%[10 µM] | -3%
O=[N+]([O-])c1cc(Cl)c(O)c2ncccc12 | x | u | u | x | -165% | 7.9µM*
COc1cc(-c2nnc3sc(-c4ccccn4)nn23)cc(OC)c1OC | x | x | x | x | -13%[0.074 µM] | x
O=c1ccc2c(o1)/C(=C/C=C(Cl)Cl)CCC2 | 8% | u | 7.1µM* | -22% | -3%[10 µM] | -8%
COc1ccccc1CN1CCC2(CC1)CCN(C(=O)c1c(C)noc1C)CC2 | x | x | 16% | -1% | 25% | x
CSc1nc(-c2ccco2)nn1S(=O)(=O)c1ccccc1 | 8% | -5% | 14µM* | 14µM* | -9%[0.074 µM] | -1%
CCn1c(C)nc2cc(C(=O)N/N=C/c3cccc(O)c3O)ccc21 | u | 3.5µM* | u | x | -31%[10 µM] | -20%[9.22 µM]
O=C(Nc1ccc(S(=O)(=O)N2CCCCC2)cc1)C1CCCN(C(=O)c2ccc(Cl)cc2)C1 (stereo unspecified) | 0% | -1% | -3% | u | -2%[10 µM] | -4%
Cc1cc(C)c(N2C(=O)C3C4CC(=O)C(c5ccccc54)C3C2=O)c(C)c1 (stereo unspecified) | 8% | -7% | x | x | 4%[10 µM] | -4%[9.22 µM]
CCCC(=O)Nc1ccc(-c2ccc(NC(=O)CCC)cc2)cc1 | 1% | -2% | 5% | -17% | 8%[10 µM] | -3%
CCN(CC)S(=O)(=O)c1ccc2c3c(cccc13)C(=O)N2 | 16% | u | u | u | -5% | 1.6µM*
O=C(NNc1ccc([N+](=O)[O-])cc1)C1C2CCCCC21 (stereo unspecified) | -4% | 1% | 25µM* | -8% | x | 31%
O=C(NCc1ccco1)Nc1ccc(Br)cc1 | -7% | 7% | 3% | -8% | -7% | 3%
